Experimental data taken from PubChem BioAssay AID1159580 (chemical genetic matrix, 2015).
Among all 5,500 compounds or so, about 2,000 (36%) were called active. About 18% were inconclusive and are not listed. No stated cut-off is given here; in the data, active means normalized growth mostly below about 0.91 (no sharp cut-off); inconclusive means no clear call, values can overlap the other calls; inactive means mostly above about 0.92. Some of the results follow.

Test: chemical genetic growth profiling, strain panel (AID 1159580);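 further: tested at 20 µM; growth read once vehicle control cultures reached saturation at 30 °C; 1 = growth at the plate median or of vehicle wells; lower values mean less growth of the strain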
Settings: S. cerevisiae deletion strains, growth OD
[1] = locus YBR229C, strain ROT2, hits give low values
[2] = locus YCL061C, strain MRC1, hits give low values
[3] = locus YDL101C, strain DUN1, hits give low values
[4] = locus YEL061C, strain CIN8, hits give low values
[5] = locus YHR030C, strain SLT2, hits give low values
[6] = locus YJR075W, strain HOC1, hits give low values
[7] = locus YLR039C, strain RIC1, hits give low values
[8] = locus YMR307W, strain GAS1, hits give low values
[9] = locus YPL241C, strain CIN2, hits give low values

Measured: normalized growth

N#C/C(=C\N(CCS(=O)(=O)c1ccc(Cl)cc1)Cc1cccs1)S(=O)(=O)c1ccc(Cl)cc1
inactive: locus YAL013W, strain DEP1, hits give low values 0.999 | [1] 1.01 | [2] 1.02 | [3] 1 | locus YDR150W, strain NUM1, hits give low values 1.08 | [4] 0.973 | locus YGR078C, strain PAC10, hits give low values 1.01 | [5] 1.05 | locus YHR087W, strain rtc3, hits give low values 1.01 | locus YJR043C, strain POL32, hits give low values 1.03 | [6] 1.04 | locus YKL190W, strain CNB1, hits give low values 0.987 | [7] 1.06 | locus YLR058C, strain SHM2 (second series), hits give low values 1 | locus YLR085C, strain ARP6, hits give low values 0.943 | locus YLR262C, strain YPT6, hits give low values 1.06 | locus YML094W, strain GIM5, hits give low values 0.981 | locus YMR219W, strain ESC1, hits give low values 1 | locus YMR263W, strain SAP30, hits give low values 1.09 | [8] 1.08 | locus YNL153C, strain GIM3, hits give low values 1.03 | locus YNL298W, strain CLA4 (second series), hits give low values 0.947 | locus YNL322C, strain KRE1, hits give low values 0.996 | locus YNR030W, strain Alg12, hits give low values 1 | locus YPL055C, strain LGE1, hits give low values 1.13 | [9] 0.981 | locus YPR135W, strain CTF4, hits give low values 1.19

COc1c2c(cc3c1OCO3)C13C=C[C@H](OC)CC1N(C2)CC3O (stereo not given in full)
inactive: locus YAL021C, strain ccr4, hits give low values 0.966 | locus YAL026C, strain drs2, hits give low values 0.976 | locus YAL030W, strain snc1, hits give low values 0.996 | locus YBL061C, strain skt5, hits give low values 0.984 | locus YBR009C, strain hhf1, hits give low values 1 | locus YBR021W, strain FUR4, hits give low values 1.06 | locus YBR023C, strain chs3, hits give low values 0.981 | locus YBR171W, strain sec66, hits give low values 1 | [1] 1 | locus YBR231C, strain swc5, hits give low values 1 | locus YBR279W, strain paf1, hits give low values 0.963 | locus YCL011C, strain gbp2, hits give low values 0.969 | locus YCL016C, strain dcc1, hits give low values 0.955 | locus YCL029C, strain bik1, hits give low values 0.981 | [2] 0.979 | locus YCL069W, strain vba3, hits give low values 0.991 | locus YCR088W, strain abp1, hits give low values 0.991 | locus YDL005C, strain med2, hits give low values 0.976 | locus YDL035C, strain GPR1, hits give low values 1.03 | locus YDL040C, strain nat1, hits give low values 1 | locus YDL074C, strain BRE1, hits give low values 1.01 | [3] 0.985 | locus YDL185W, strain tfp1, hits give low values 0.961 | locus YDL192W, strain arf1, hits give low values 0.986 | locus YDR001C, strain nth1, hits give low values 0.988 | locus YDR069C, strain doa4, hits give low values 0.963 | locus YDR101C, strain arx1, hits give low values 1.01 | locus YDR137W, strain rgp1, hits give low values 0.953 | locus YDR159W, strain sac3, hits give low values 0.968 | locus YDR162C, strain NBP2, hits give low values 0.99 | locus YDR195W, strain ref2 0.966 | locus YDR297W, strain sur2, hits give low values 0.976 | locus YDR318W, strain mcm21, hits give low values 0.989 | locus YDR334W, strain swr1, hits give low values 0.978 | locus YDR335W, strain msn5, hits give low values 0.972 | locus YDR388W, hits give low values 0.983 | locus YDR392W, strain spt3, hits give low values 0.915 | locus YDR502C, strain sam2, hits give low values 0.988 | locus YEL003W, strain gim4, hits give low values 1 | locus YEL037C, strain rad23, hits give low values 0.983 | locus YEL061C, strain CIN8 (second series), hits give low values 0.984 | [4] 1 | locus YER015W, strain faa2, hits give low values 0.972 | locus YER016W, strain bim1, hits give low values 0.975 | locus YER110C, hits give low values 0.97 | locus YER111C, strain swi4, hits give low values 0.977 | locus YER155C, strain BEM2 (second series), hits give low values 1.05 | locus YER155C, strain BEM2, hits give low values 0.997 | locus YER167W, strain BCK2, hits give low values 0.998 | locus YFR010W, strain ubp6, hits give low values 1.02 | locus YGL078C, strain dbp3, hits give low values 0.975 | locus YGL086W, strain mad1, hits give low values 1 | locus YGL167C, strain pmr1, hits give low values 0.999 | locus YGL173C, strain kem1, hits give low values 1.01 | locus YGL227W, strain vid30, hits give low values 0.987 | locus YGL240W, strain doc1, hits give low values 1.04 | locus YGL248W, strain PDE1, hits give low values 0.999 | locus YGL253W, strain hxk2, hits give low values 0.963 | locus YGR135W, strain pre9, hits give low values 0.972 | locus YGR252W, strain gcn5, hits give low values 1.08 | locus YHR013C, strain ard1, hits give low values 0.956 | locus YHR027C, strain rpn1, hits give low values 0.989 | [5] 0.986 | locus YHR079C, strain IRE1 (second series), hits give low values 0.986 | locus YHR094C, strain hxt1, hits give low values 0.978 | locus YHR129C, strain ARP1, hits give low values 0.994 | locus YHR142W, strain chs7, hits give low values 0.951 | locus YHR200W, strain rpn10, hits give low values 0.992 | locus YIL066C, strain RNR3, hits give low values 1 | locus YIL073C, strain SPO22, hits give low values 0.94 | locus YIL125W, strain kgd1, hits give low values 0.984 | locus YIR030C, strain dcg1, hits give low values 0.97 | locus YJL092W, strain hpr5, hits give low values 0.982 | locus YJL095W, strain BCK1 (second series), hits give low values 0.972 | locus YJL095W, strain BCK1, hits give low values 0.975 | locus YJL115W, strain asf1, hits give low values 0.957 | locus YJL129C, strain trk1, hits give low values 0.95 | locus YJL134W, strain LCB3, hits give low values 0.99 | locus YJL154C, strain vps35, hits give low values 0.977 | locus YJL164C, strain tpk1, hits give low values 1.02 | locus YJL166W, strain qcr8, hits give low values 0.989 | locus YJL168C, strain set2, hits give low values 0.985 | locus YJL187C, strain SWE1 (second series), hits give low values 0.98 | locus YJL187C, strain SWE1, hits give low values 0.987 | [6] 1 | locus YKL009W, strain mrt4, hits give low values 0.992 | locus YKL068W, hits give low values 0.98 | locus YKL085W, strain MDH1 (second series), hits give low values 1 | locus YKL085W, strain MDH1, hits give low values 1 | locus YKL160W, strain elf1, hits give low values 0.95 | locus YKR001C, strain vps1, hits give low values 0.99 | locus YKR026C, strain gcn3, hits give low values 0.993 | locus YKR091W, strain srl3, hits give low values 0.978 | locus YLL001W, strain dnm1, hits give low values 0.996 | locus YLL026W, hits give low values 0.98 | locus YLL041C, strain sdh2, hits give low values 0.98 | locus YLR027C, strain aat2, hits give low values 0.996 | [7] 1 | locus YLR058C, strain SHM2, hits give low values 0.994 | locus YLR102C, strain apc9, hits give low values 0.988 | locus YLR221C, strain rsa3, hits give low values 1.04 | locus YLR258W, strain gsy2, hits give low values 0.981 | locus YLR262C, strain YPT6 (second series), hits give low values 1 | locus YLR268W, strain sec22, hits give low values 1.02 | locus YLR320W, strain mms22, hits give low values 1.02 | locus YLR342W, strain FKS1 (second series), hits give low values 1.08 | locus YLR342W, strain FKS1, hits give low values 0.988 | locus YLR357W, strain rsc2, hits give low values 0.981 | locus YLR370C, strain arc18, hits give low values 0.971 | locus YLR371W, strain rom2, hits give low values 0.957 | locus YLR384C, strain iki3, hits give low values 0.978 | locus YLR418C, strain cdc73, hits give low values 1.01 | locus YML016C, strain PPZ1, hits give low values 0.999 | locus YML032C, strain rad52, hits give low values 1 | locus YML120C, strain ndi1, hits give low values 1 | locus YML124C, strain tub3, hits give low values 0.982 | locus YMR058W, strain fet3, hits give low values 0.979 | locus YMR078C, strain ctf18, hits give low values 0.967 | locus YMR125W, strain sto1, hits give low values 0.98 | locus YMR129W, hits give low values 0.965 | locus YMR205C, strain PFK2, hits give low values 1.02 | locus YMR223W, strain ubp8, hits give low values 0.986 | locus YMR231W, strain pep5, hits give low values 0.993 | [8] 1.23 | locus YNL067W, strain RPL9B, hits give low values 0.974 | locus YNL071W, strain lat1, hits give low values 0.993 | locus YNL128W, strain TEP1, hits give low values 0.985 | locus YNL209W, strain ssb2, hits give low values 0.963 | locus YNL233W, strain BNI4, hits give low values 1.01 | locus YNL248C, strain rpa49, hits give low values 0.938 | locus YNL250W, strain rad50, hits give low values 0.983 | locus YNL271C, strain bni1, hits give low values 0.992 | locus YNL298W, strain CLA4, hits give low values 0.985 | locus YNL307C, strain MCK1, hits give low values 0.991 | locus YNL322C, strain KRE1 (second series), hits give low values 0.983 | locus YNR049C, strain mso1, hits give low values 0.954 | locus YNR052C, strain pop2, hits give low values 0.977 | locus YOL012C, strain htz1 0.827 | locus YOL147C, strain pex11, hits give low values 0.983 | locus YOR001W, strain rrp6, hits give low values 1.05 | locus YOR061W, strain CKA2, hits give low values 0.993 | locus YOR069W, strain VPS5, hits give low values 0.986 | locus YOR070C, strain gyp1, hits give low values 0.974 | locus YOR080W, strain dia2, hits give low values 0.964 | locus YOR083W, strain WHI5, hits give low values 0.928 | locus YOR106W, strain vam3, hits give low values 0.957 | locus YOR136W, strain idh2, hits give low values 0.992 | locus YOR144C, strain elg1, hits give low values 0.99 | locus YOR184W, strain ser1, hits give low values 1.04 | locus YOR265W, strain rbl2, hits give low values 0.99 | locus YOR270C, strain vph1, hits give low values 0.973 | locus YOR290C, strain snf2, hits give low values 0.956 | locus YOR316C, strain cot1, hits give low values 0.983 | locus YPL051W, strain arl3, hits give low values 0.963 | locus YPL078C, strain atp4, hits give low values 0.96 | locus YPL106C, strain sse1, hits give low values 0.984 | locus YPL240C, strain hsp82, hits give low values 0.992 | [9] 0.988 | locus YPR119W, strain clb2, hits give low values 0.981 | locus YPR141C, strain kar3, hits give low values 0.968 | locus YPR163C, strain tif3, hits give low values 0.996 | locus YPR167C, strain met16, hits give low values 0.981 | strain wtn01, hits give low values 1.01
